The campaign covered roughly 370,000 compounds. About 2,600 (0.7%) were called active.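 The calls were made as follows: active = inhibition above a per-plate cutoff, mean inhibition of test wells between control levels plus 3 SD (cut at about 38% in these data); inactive = the rest.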 The sample as a whole holds a higher share of actives than the screen did.
The compounds below were run against COUP transcription factor 2 (Homo sapiens) (UniProt P24468) (assay: NR2F2 transcriptional activity inhibitors, primary screen, cell-based, luciferase reporter, HEK293T, luminescence (AID 686940;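 also: cells cotransfected with COUP-TFII expression vector driving the NGFI-A reporter; 0% = median of COUP-TF2 test wells and 100% = reporter-only cells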)). Settings: HEK293T NGFI-A luciferase reporter, at 8.6 µM, active compounds read high.
COUP transcription factor 2 (Homo sapiens), sequence (P24468 whole entry, looked up): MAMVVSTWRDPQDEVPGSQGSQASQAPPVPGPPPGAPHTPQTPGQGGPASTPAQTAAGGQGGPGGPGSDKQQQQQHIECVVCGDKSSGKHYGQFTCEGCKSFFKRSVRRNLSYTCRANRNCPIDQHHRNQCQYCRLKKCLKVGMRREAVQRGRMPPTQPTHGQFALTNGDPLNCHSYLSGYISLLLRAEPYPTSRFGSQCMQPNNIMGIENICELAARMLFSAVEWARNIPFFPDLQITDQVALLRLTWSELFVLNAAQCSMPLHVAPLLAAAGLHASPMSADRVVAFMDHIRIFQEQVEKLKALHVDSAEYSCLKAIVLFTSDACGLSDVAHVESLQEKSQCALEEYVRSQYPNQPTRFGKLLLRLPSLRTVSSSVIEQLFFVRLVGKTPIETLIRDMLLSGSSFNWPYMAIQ
`Cc1ccc(-c2nc3c(C)cc(Br)cn3c2Cc2ccccc2)cc1` was tested, and the inhibition was -5.6% (inactive).
In the case of `CN(c1cccc(NC(=O)c2ccc(CN3CCc4ccccc4C3)cc2)c1)S(C)(=O)=O`, the inhibition is reported as 61.4% (active).
For `Cn1c(CNC(=O)c2ccco2)nnc1SCC(=O)N1CCN(c2ccccc2)CC1`, the inhibition was -5.83% (inactive).
In the case of `COc1ccccc1NC(=O)CSc1nnc(CNC(=O)c2ccccc2F)o1`, the inhibition is reported as 1.36% (inactive).
With `Cc1ccc2nc(-c3ccc(Br)cc3)cn2c1` the inhibition was 46.6% (active).
For `CN(C(=O)c1cccc(NC(=O)Cc2ccc(NC(=O)C3CCN(C(=O)C4CCCCC4)CC3)cc2)c1)C1CCC1`, the inhibition was -2.15% (inactive).
`Cc1cc(C(=O)NC2CC(C)(C)Cc3c2cnn3-c2ccccc2)n[nH]1` (stereo not given) was tested, and the inhibition was -4.58% (inactive).
For `O=C(CNC(=O)c1ccccc1)OC(C(=O)Nc1cc([N+](=O)[O-])ccc1F)c1ccccc1` (stereo not given), the inhibition was 1.21% (inactive).
With `C=CCN1C(=O)[C@@H](CC(=O)NCCCOCCCC)[C@]2(C(=O)OCC)CCCCC/C=C/12` the inhibition was -5.26% (inactive).
For `CCOC(=O)[C@]12CCCC3=C1N(CCC3)C(=O)[C@@H](CC(=O)NCc1cccs1)C2`, the inhibition was -7.47% (inactive).
`CN1CCN(c2ccc(NC(=O)c3ccc4c(c3)OCCO4)cc2Cl)CC1` was tested, and the inhibition was -69.1% (inactive).
For `c1csc(-c2nnc(SCc3nc4ccccc4[nH]3)o2)c1`, the inhibition was -10.7% (inactive).
For `O=C1NC[C@H](CCCCN2C[C@H](Cc3ccc(O)cc3)N(CCc3ccccc3)C(=O)C2=O)N(CCc2ccccc2)C1=O`, the inhibition was -1.56% (inactive).
In the case of `CCOc1ccc(OCc2ccc(C(=O)N(C)c3ccccc3)o2)cc1`, the inhibition is reported as -8.76% (inactive).
In the case of `COC(=O)C[C@@H]1CC[C@H]2[C@@H](COc3ccc(NS(=O)(=O)CC(F)(F)F)cc3C(=O)N2C)O1`, the inhibition is reported as -17.9% (inactive).
With `COc1ccc(C2CC=C(C(=O)O)C(c3ccccc3F)N2S(=O)(=O)c2ccc(C)cc2)cc1OC` (stereo not given) the inhibition was 13% (inactive).
For `O=C(c1cc(C(=O)N2CCN(c3ccc(F)cc3)CC2)cc([N+](=O)[O-])c1)N1CCN(c2ccc(F)cc2)CC1`, the inhibition was 58.1% (active).
With `N#Cc1ccc(C2=CC(=O)C[C@H](c3ccc(Cl)cc3)C2)cc1` the inhibition was 17.5% (inactive).
`O=C(CSc1nc2ccccc2s1)NN=Cc1ccc(O)cc1O` was tested, and the inhibition was -18.2% (inactive).
With `O=C(Nc1ccccc1)N1CCN(Cc2nc3ccccc3c(=O)[nH]2)CC1` the inhibition was 13.6% (inactive).
For `CCCNC(=O)c1ccccc1NC(=O)CSCc1ccc(OC)cc1`, the inhibition was 10.2% (inactive).
`COC(=O)C[C@H]1CC[C@H]2[C@H](COc3ccc(NC(=O)C4CC4)cc3C(=O)N2C)O1` was tested, and the inhibition was -12.2% (inactive).
For `CC(C)OC(=O)c1sc2nc3c(cc2c1N)C(=O)CCC3`, the inhibition was -22.1% (inactive).
For `O=C1CC(c2ccc3c(c2)OCO3)N=C2N(CC3CC3)C/C(=C/c3ccccc3)N12` (stereo not given), the inhibition was 20.7% (inactive).
`Cc1ccc(C)c(N2CCN(C(=O)CCCCCn3c(=S)[nH]c4ccc(N5CCOCC5)cc4c3=O)CC2)c1` was tested, and the inhibition was 44.7% (active).
`CCn1c(SCC(C)=O)nc2sc3c(c2c1=O)CCCC3` was tested, and the inhibition was -12% (inactive).
In the case of `CN(CCc1ccccc1)C(=O)c1cccc(NC(=O)Cc2cccc(NC(=O)C3CCCN(C(=O)C4CCC4)C3)c2)c1` (stereo not given), the inhibition is reported as 9.42% (inactive).
With `Cc1ccc(-n2c(SCC(=O)Nc3cccc4ccccc34)nnc2-c2ccccn2)cc1` the inhibition was 14.2% (inactive).
In the case of `CCOC(=O)[C@]12CCCC3=C1N(CCC3)C(=O)[C@@H](CC(=O)NCC13CC4CC(CC(C4)C1)C3)C2`, the inhibition is reported as 21.7% (inactive).
For `COc1cc(C(O)c2nc3ccccc3n2C)cc(OC)c1OC` (stereo not given), the inhibition was 10.1% (inactive).
In the case of `O=C(O)c1ccc(NC(=O)c2ccc(COc3ccc(Cl)cc3)o2)cc1`, the inhibition is reported as -7.9% (inactive).
With `COc1ccc(C(=O)NC2CC(C)(C)Cc3c2cnn3-c2ccccc2)c(OC)c1` (stereo not given) the inhibition was -0.91% (inactive).
In the case of `CC(C)N1CCCCC(NC(=O)C(C)(C)C)C1=O` (stereo not given), the inhibition is reported as 0.07% (inactive).
With `N#CC(C#N)=CN=c1ccn(Cc2ccc(Cl)cc2Cl)cc1` the inhibition was 41.5% (active).
In the case of `COc1ccc(N2CCN(CCNS(=O)(=O)c3ccc(C(C)(C)C)cc3)CC2)cc1`, the inhibition is reported as 2.21% (inactive).
In the case of `CC(C)Nc1ncnc2c1ncn2[C@H]1CN(Cc2ccncc2)C[C@@H](CO)O1`, the inhibition is reported as -8.36% (inactive).
`COC(=O)[C@H](C(C)C)N1CCc2nnn(Cc3ccc(C)cc3)c2-c2ccccc2S1(=O)=O` was tested, and the inhibition was 7% (inactive).
With `COP(=O)(O)CNC(=O)OCc1ccccc1` the inhibition was -0.48% (inactive).
With `CCOC(=O)[C@]12CCCC=C1N(CCCOC)C(=O)[C@@H]2CC(=O)N1CCOCC1` the inhibition was 13% (inactive).
With `Cc1cc(C(=O)NN=C/C=C/c2ccco2)n[nH]1` the inhibition was -13.9% (inactive).
With `O=C(Nc1cccc(S(=O)(=O)Nc2ccc(Cl)cc2)c1)c1ccc2c(c1)OCCO2` the inhibition was 50.8% (active).
With `Cc1cc2nnc(SCC(=O)N3CCN(c4ccccc4)CC3)n2c(N)n1` the inhibition was 8.19% (inactive).
With `CCN(CC)S(=O)(=O)c1ccc(N(C)Cc2ccc(C(F)(F)F)cc2)nc1` the inhibition was 41.6% (active).
With `CCC(=O)OCCCN1C(=O)CCC12CCC(c1ccccc1)CC2` (stereo not given) the inhibition was -6.04% (inactive).
For `CCOC(=O)N1CCN(C(=O)C[C@H]2C[C@@]3(C(=O)OC)C(=C[C@H](C(C)(C)C)O[C@@H]3C)N(Cc3ccc(Cl)cc3Cl)C2=O)CC1`, the inhibition was -1.12% (inactive).
For `CCC(=O)Nc1ccc(C(=O)CSc2nnc(CNc3ccc(Cl)cc3)o2)cc1OC`, the inhibition was 42.1% (active).
With `CN(CCc1ccccc1)C(=O)c1cccc(NC(=O)Cc2cccc(NC(=O)C3CCCN(C(=O)CCc4ccccc4)C3)c2)c1` (stereo not given) the inhibition was 44.5% (active).
For `O=C(CSc1nc2ccccc2nc1N1CCCCC1)N1CCN(S(=O)(=O)c2cccc([N+](=O)[O-])c2)CC1`, the inhibition was -2.12% (inactive).
In the case of `CN(C)[C@H]1CCN(c2cccc3c2S(=O)(=O)N2CC[C@H](C2)O3)C1`, the inhibition is reported as -16.6% (inactive).
With `Cc1ccc(-c2nc(CSCC(=O)NC3CCN(Cc4ccccc4)CC3)c(C)o2)cc1` the inhibition was 44.1% (active).
`CCOC(=O)N1CCN(C(=O)C2CCN(c3ncnc4c3sc3cccc(F)c34)CC2)CC1` was tested, and the inhibition was 46.1% (active).
In the case of `CC(C)(C)OC(=O)NCCc1ccccc1/C=C/S(=O)(=O)NCc1ccc(F)cc1`, the inhibition is reported as 13.2% (inactive).
In the case of `COC(=O)[C@]12C[C@H](CC(=O)NCc3ccccc3)C(=O)N(CCc3ccc(OC)c(OC)c3)C1=C[C@H](C(C)(C)C)O[C@@H]2C`, the inhibition is reported as 10.6% (inactive).
With `Cc1ccc(S(=O)(=O)N2CCCCC2)cc1C(=O)N(C)CC(=O)Nc1cccc(F)c1` the inhibition was -3.43% (inactive).
`O=C(NC1CCCCN(Cc2ccc(Cl)cc2)C1=O)c1ccc(Br)cc1` (stereo not given) was tested, and the inhibition was 12.4% (inactive).

— PubChem BioAssay AID686940 (The Scripps Research Institute Molecular Screening Center, 2013)
